Among all 69,000 compounds or so, about 8,600 (12%) showed an effect of 50% or more. The list comes from a sample in which strong results are over-represented; it also holds similar structures and randomly drawn compounds.

In the assay the test system is Plasmodium berghei. Nature of the assay: Screen against P. berghei liver stage (PbLuc), transformed with Luciferase, at 10uM. The format is functional, HepG2. Particulars: tested at 10 uM.
For `Cc1ccc2c(n1)N(Cc1cccnc1)CCN(Cc1cnn(C)c1)C2`, the INHIBITION worked out at 30.5%.

As for `CN(C)CCN1CCO[C@H]2CN(C(=O)N(C)C)C[C@H]21`, the INHIBITION was found to be 33.4%.

With `Cc1ccccc1C1(CNC(=O)CCN2C(=O)CCC2=O)CC1`, the INHIBITION is 50.3%.

In the case of `Fc1ccc2[nH]c(C3CCCN3CCc3ccccn3)nc2c1` (stereo not drawn), the INHIBITION is reported as 21.8%.

As for `CCn1cc(CN(C)S(=O)(=O)c2ccccc2)cn1`, the INHIBITION worked out at 35.8%.

Consider `COc1ccc(Cl)cc1CNC(=O)CN1CCC2(CCOC2)C1` (stereo not drawn), for which the INHIBITION stood at 39.6%.

Turning to `Cn1cnnc1C1CCCN(C(=O)NCc2cc[nH]n2)C1` (stereo not drawn), the INHIBITION is given as 50.4%.

With `COc1nc2ccccc2cc1CN1CCCC(CNC(C)=O)C1` (stereo not drawn), the INHIBITION is 21.85%.

As for `Cc1ccsc1CN1CCc2nc3ccsc3c(=O)n2CC1`, the INHIBITION was 35.2%.

For the compound `N#CCCN(Cc1ccccn1)C(=O)c1cccc(CN2CCCC2)c1`, the INHIBITION turned out to be 61.8%.

Consider `Cc1[nH]ncc1C(=O)N1CCCN(Cc2nccn2C(C)C)CC1`, for which the INHIBITION is on record as 53.65%.

Regarding `CCOCC1(CNCc2cc(O)c3cc(C)ccc3n2)CC1`, the INHIBITION turned out to be 35.4%.

As for `Fc1cnc(N2CC[C@@H]3CN(Cc4ccncc4)CCO[C@@H]3C2)nc1`, the INHIBITION is given as 8.85%.

Turning to `Cc1n[nH]c(C)c1CNC(=O)CSCc1ccccc1Cl`, the INHIBITION stood at -26.4%.

Take `Cc1ccc(C)c(OCC(=O)NC2CCN(c3ccccn3)CC2)c1`: the INHIBITION was -43.2%.

As for `CCC(C)(C)n1nnnc1C(c1cccs1)N1CCc2ccccc21` (stereo not drawn), the INHIBITION was determined as 42.6%.

As for `CCc1ccc2nc(C)cc(C(=O)N3C[C@H]4CCC[C@@]4(CO)C3)c2c1`, the INHIBITION was 25.5%.

Consider `O=C(c1ccco1)N1CC[C@H]2[C@H]1CCN2CC1CCOCC1`, for which the INHIBITION was 25%.

On to `CC(C)c1n[nH]c(C2CN(C(=O)c3cc(C4CC4)[nH]n3)CCO2)n1` (stereo not drawn), for which the INHIBITION stood at -20.2%.

`COCc1nc2cc(NCc3csc(C)n3)ccc2o1`: the INHIBITION is reported as 14.9%.

With `COc1cc(CNCCn2cccn2)c2c(c1)CC(C)O2` (stereo not drawn), the INHIBITION is listed as 75.2%.

Regarding `CN(C)c1cccc(C2CCCN2Cc2nnnn2C2CC2)c1` (stereo not drawn), the INHIBITION is 26.6%.

As to `CCN(Cc1nc2c(cnn2C)c(=O)[nH]1)Cc1cccs1`, the INHIBITION came to 44.6%.

Turning to `c1ccc(CN2CCO[C@H]3[C@H](OCCN4CCCC4)CC[C@@H]32)nc1`, the INHIBITION is recorded as 26.8%.

As for `CC(=O)NC1CCN(c2nc(N(C)C)nc3c2CCCC3)CC1`, the INHIBITION amounted to 46.6%.

With `Cc1ncc(C(=O)NC2CCN(CCOc3ccc(Br)cc3)CC2)s1`, the INHIBITION was 88.6%.

As to `CCCN1CCC(CNC(=O)C2(c3cc(C)cc(C)c3)CCC2)C1` (stereo not drawn), the INHIBITION is 25.1%.

As to `Nc1cc(CCC2CN(Cc3ccc4c(c3)OCCO4)CCO2)ccn1` (stereo not drawn), the INHIBITION is given as 69.3%.

In the case of `Cc1c(NC(=O)c2ccc(Br)cc2)c(C(=O)N(C)C)nn1C`, the INHIBITION came to 17.6%.

Turning to `COC1CCN(C(=O)Nc2cc(C(F)(F)F)c[nH]c2=O)CC1`, the INHIBITION is given as -111%.

With `CCc1cnc(N2CC[C@@H]3CN(CCC(C)C)S(=O)(=O)[C@@H]3CC2)nc1`, the INHIBITION is reported as -23.7%.

As to `O=C(CN1CCCCC1)N1CCC(c2cc(=O)n3c(n2)CCCCC3)C1` (stereo not drawn), the INHIBITION is -15.3%.

For the compound `O=C(NCc1cnc2n1CCN(CC1CCOCC1)C2)c1ccno1`, the INHIBITION is given as 50.3%.

As to `CNC(=O)C1CCCN(c2nc3c(-c4ccccc4)csc3c(=O)[nH]2)C1` (stereo not drawn), the INHIBITION turned out to be 11.6%.

Regarding `CC(C)(C)NC(=O)c1nn(C2CCS(=O)(=O)C2)c2c1CCCC2` (stereo not drawn), the INHIBITION is listed as 28.4%.

Take `CN(Cc1ccc(O)cc1)C(=O)NCc1nnc2n1CCCCC2`: the INHIBITION is recorded as -9.76%.

On to `Cc1cc(CC(C)NC(=O)Cc2cc(F)ccc2C)[nH]n1` (stereo not drawn), for which the INHIBITION is listed as 73%.

Take `CC(CNC(=O)c1cc(C2CC2)on1)N1CCc2ccccc21` (stereo not drawn): the INHIBITION is on record as -51.5%.

`CC(C)N(C)Cc1cc(=O)n2c(n1)CN(C(=O)c1ccc[nH]1)CCC2`: the INHIBITION was 26.7%.

Regarding `Cc1cc(S(=O)(=O)NC(=O)CCc2cncc(F)c2)c(C)s1`, the INHIBITION is on record as 24.3%.

With `CCC(C#N)NC(=O)CCNC(=O)C(C)(C)C` (stereo not drawn), the INHIBITION is listed as -0.991%.

With `Cc1ccc(S(=O)(=O)NC(=O)CCOCC(C)C)s1`, the INHIBITION stood at 55.9%.

With `Cc1noc([C@@H]2C[C@H]3CN(CC4CCOCC4)C[C@H]3O2)n1`, the INHIBITION is -7.7%.

Turning to `CCS(=O)(=O)N1CCC2(CCN(Cc3cccc(OC)c3)CC2)CC1`, the INHIBITION was 34.6%.

In the case of `C=C(C)Cn1nnc(C2(NC(=O)c3ccccc3)CCCC2)n1`, the INHIBITION came to 71.2%.

On to `O=C(c1ccn(COc2ccc(F)cc2)n1)N1CCCC1`, for which the INHIBITION was -28%.

Regarding `Cc1nc2c(N3CCC(O)(Cn4ccnc4)CC3)ncnc2o1`, the INHIBITION came out at 29.7%.

As for `Cc1cc(N2CCC3(CC2)C(C(=O)O)CC(=O)N3C)nc2ccccc12` (stereo not drawn), the INHIBITION was found to be 9.56%.

As for `c1nn(C2CCCCC2)cc1-c1cncn1CCCN1CCCCC1`, the INHIBITION is 18.75%.

Consider `CCC(=O)N1CCC(c2nc(C)ncc2-c2ccncc2)CC1`, for which the INHIBITION was 19.2%.

Consider `Cc1ccc(N2CCCC(NCc3cscn3)C2)nn1` (stereo not drawn), for which the INHIBITION was determined as 26.8%.

For the compound `O=C(CCc1cscn1)N1CCCC(n2cncn2)C1` (stereo not drawn), the INHIBITION is given as 31.8%.

As to `Cc1nc(C(F)(F)F)nc(N2CCC3(CC2)CC(C(=O)O)N(C)C3)c1C` (stereo not drawn), the INHIBITION was 47.2%.

The values above are taken from ChEMBL document CHEMBL4513216, “Probing the Open Global Health Chemical Diversity Library for Multistage-Active Starting Points for Next-Generation Antimalarials” (ACS Infect Dis, 2020).
